Tests used:
Experiment in all cases: log2 ratio of Biotin-Ahx-Ub-VS probe labelling (fragment/DMSO); higher = less target engagement (more negative = stronger competition), active = hit call of the paper (q ≤ 0.05, log2 ratio ≤ -1)
Settings in all cases: compound concentration: 200 uM; treatment time: 3 h
USP19 = molecular target: T1, USP19 (UniProt O94966)
T1 sequence (whole entry): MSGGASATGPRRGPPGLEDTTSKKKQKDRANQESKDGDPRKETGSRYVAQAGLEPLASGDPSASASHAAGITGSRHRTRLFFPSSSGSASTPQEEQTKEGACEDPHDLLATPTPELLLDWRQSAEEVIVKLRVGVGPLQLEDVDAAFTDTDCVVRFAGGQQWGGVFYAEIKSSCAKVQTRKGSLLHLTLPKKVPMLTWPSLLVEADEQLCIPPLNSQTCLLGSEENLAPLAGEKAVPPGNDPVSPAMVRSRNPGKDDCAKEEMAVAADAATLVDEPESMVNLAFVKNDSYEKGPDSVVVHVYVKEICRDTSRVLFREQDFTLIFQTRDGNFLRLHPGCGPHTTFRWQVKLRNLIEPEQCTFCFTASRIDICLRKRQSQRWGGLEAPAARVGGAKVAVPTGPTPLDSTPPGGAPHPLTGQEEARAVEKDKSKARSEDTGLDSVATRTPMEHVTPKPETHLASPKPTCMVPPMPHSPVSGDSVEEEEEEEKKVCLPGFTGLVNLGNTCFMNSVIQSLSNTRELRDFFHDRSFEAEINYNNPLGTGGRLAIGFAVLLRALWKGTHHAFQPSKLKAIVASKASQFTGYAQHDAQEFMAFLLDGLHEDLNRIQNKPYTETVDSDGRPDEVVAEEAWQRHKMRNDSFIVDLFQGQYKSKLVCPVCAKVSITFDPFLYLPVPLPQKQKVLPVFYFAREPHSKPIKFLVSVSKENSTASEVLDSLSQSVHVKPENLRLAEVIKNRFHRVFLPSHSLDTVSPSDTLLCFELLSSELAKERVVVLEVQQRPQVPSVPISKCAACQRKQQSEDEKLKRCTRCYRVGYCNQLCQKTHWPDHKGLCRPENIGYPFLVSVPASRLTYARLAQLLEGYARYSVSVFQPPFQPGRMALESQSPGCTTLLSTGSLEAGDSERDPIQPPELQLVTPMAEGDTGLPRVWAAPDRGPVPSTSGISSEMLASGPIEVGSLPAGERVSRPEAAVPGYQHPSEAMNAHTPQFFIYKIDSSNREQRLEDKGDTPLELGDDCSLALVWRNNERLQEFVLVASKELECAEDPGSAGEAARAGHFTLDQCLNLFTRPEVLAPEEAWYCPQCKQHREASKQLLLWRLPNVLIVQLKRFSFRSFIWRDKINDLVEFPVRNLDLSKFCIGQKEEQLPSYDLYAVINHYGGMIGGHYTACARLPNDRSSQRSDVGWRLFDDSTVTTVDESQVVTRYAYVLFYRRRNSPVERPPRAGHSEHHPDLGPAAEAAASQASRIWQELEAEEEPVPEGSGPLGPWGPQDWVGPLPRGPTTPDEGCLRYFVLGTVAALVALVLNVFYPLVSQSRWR
How it was run: (§1)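 Each value is an average log2 ratio of fragment to vehicle, tested by unpaired t-test. The underlying Spectronaut label-free quantities were global-median-normalised, and only proteins with ≥2 unique peptides were included. Triplicate HEK293T lysate samples (495 µg) were exposed to fragment at 200 µM or vehicle for 3 h, then to Biotin-Ahx-Ub-VS at 0.5 µM final for 1 h, before NeutrAvidin enrichment of labelled DUBs, LysC and trypsin digestion, and diaPASEF LC-MS/MS.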

USP24 = USP24 (UniProt Q9UPU5)
How it was run: as §1

USP25 = molecular target: T2, USP25 (UniProt Q9UHP3)
T2 sequence (whole entry): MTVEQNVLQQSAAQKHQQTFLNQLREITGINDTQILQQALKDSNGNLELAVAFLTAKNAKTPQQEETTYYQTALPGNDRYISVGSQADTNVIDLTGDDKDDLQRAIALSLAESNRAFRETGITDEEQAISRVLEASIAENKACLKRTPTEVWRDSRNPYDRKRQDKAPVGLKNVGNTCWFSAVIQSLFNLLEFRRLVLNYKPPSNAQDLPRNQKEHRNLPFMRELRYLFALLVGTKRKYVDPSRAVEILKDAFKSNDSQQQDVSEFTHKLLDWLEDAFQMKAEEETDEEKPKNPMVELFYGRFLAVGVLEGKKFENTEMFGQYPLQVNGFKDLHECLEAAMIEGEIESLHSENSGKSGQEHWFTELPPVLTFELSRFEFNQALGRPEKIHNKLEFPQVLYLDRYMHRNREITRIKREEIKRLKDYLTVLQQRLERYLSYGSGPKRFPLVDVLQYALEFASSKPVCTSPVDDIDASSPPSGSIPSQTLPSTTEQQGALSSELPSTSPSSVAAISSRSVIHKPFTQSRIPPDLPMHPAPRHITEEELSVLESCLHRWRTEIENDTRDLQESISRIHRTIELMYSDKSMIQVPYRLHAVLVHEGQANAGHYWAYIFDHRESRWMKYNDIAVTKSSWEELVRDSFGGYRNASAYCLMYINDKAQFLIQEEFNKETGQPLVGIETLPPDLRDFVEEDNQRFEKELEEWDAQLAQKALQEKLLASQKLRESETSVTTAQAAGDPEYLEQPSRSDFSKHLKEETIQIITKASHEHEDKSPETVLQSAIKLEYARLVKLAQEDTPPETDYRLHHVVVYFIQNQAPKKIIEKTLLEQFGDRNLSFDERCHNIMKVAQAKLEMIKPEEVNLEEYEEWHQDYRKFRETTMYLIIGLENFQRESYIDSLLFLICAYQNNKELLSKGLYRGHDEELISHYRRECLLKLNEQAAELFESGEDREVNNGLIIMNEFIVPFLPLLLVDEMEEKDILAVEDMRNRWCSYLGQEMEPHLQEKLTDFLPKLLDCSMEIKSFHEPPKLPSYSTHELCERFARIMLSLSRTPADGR
How it was run: as §1

USP28 = molecular target: T3, USP28 (UniProt Q96RU2)
T3 sequence (whole entry): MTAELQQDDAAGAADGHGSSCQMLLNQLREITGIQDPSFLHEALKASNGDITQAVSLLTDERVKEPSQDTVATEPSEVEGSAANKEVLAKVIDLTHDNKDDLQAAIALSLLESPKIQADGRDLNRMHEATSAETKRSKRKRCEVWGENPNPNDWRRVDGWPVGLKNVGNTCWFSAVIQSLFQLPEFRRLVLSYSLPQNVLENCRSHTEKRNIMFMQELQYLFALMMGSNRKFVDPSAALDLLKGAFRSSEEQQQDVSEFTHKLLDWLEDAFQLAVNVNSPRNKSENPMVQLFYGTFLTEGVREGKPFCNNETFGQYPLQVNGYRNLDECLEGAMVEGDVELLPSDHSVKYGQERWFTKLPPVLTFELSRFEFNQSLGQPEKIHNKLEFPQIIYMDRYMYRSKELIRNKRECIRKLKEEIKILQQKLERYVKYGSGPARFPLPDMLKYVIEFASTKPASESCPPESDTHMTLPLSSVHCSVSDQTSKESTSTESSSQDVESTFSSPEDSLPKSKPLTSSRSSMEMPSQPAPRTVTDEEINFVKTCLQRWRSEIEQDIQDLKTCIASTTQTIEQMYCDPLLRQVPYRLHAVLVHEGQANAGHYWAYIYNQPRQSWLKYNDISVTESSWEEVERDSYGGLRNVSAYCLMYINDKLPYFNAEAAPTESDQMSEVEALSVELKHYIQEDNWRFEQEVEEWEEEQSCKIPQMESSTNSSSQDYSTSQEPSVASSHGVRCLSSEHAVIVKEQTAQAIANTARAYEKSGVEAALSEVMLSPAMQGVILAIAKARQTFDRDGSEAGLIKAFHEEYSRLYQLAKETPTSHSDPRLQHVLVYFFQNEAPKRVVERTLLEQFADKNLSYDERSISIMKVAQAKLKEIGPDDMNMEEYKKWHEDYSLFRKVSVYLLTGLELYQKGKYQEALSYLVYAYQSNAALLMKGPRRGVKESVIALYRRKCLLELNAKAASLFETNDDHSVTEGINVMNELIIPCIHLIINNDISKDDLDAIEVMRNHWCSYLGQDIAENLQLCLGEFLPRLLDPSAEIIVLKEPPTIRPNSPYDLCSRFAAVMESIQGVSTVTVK
How it was run: as §1

Measured: log2 ratio of Biotin-Ahx-Ub-VS probe labelling

Sequence of USP24 (Q9UPU5 whole entry): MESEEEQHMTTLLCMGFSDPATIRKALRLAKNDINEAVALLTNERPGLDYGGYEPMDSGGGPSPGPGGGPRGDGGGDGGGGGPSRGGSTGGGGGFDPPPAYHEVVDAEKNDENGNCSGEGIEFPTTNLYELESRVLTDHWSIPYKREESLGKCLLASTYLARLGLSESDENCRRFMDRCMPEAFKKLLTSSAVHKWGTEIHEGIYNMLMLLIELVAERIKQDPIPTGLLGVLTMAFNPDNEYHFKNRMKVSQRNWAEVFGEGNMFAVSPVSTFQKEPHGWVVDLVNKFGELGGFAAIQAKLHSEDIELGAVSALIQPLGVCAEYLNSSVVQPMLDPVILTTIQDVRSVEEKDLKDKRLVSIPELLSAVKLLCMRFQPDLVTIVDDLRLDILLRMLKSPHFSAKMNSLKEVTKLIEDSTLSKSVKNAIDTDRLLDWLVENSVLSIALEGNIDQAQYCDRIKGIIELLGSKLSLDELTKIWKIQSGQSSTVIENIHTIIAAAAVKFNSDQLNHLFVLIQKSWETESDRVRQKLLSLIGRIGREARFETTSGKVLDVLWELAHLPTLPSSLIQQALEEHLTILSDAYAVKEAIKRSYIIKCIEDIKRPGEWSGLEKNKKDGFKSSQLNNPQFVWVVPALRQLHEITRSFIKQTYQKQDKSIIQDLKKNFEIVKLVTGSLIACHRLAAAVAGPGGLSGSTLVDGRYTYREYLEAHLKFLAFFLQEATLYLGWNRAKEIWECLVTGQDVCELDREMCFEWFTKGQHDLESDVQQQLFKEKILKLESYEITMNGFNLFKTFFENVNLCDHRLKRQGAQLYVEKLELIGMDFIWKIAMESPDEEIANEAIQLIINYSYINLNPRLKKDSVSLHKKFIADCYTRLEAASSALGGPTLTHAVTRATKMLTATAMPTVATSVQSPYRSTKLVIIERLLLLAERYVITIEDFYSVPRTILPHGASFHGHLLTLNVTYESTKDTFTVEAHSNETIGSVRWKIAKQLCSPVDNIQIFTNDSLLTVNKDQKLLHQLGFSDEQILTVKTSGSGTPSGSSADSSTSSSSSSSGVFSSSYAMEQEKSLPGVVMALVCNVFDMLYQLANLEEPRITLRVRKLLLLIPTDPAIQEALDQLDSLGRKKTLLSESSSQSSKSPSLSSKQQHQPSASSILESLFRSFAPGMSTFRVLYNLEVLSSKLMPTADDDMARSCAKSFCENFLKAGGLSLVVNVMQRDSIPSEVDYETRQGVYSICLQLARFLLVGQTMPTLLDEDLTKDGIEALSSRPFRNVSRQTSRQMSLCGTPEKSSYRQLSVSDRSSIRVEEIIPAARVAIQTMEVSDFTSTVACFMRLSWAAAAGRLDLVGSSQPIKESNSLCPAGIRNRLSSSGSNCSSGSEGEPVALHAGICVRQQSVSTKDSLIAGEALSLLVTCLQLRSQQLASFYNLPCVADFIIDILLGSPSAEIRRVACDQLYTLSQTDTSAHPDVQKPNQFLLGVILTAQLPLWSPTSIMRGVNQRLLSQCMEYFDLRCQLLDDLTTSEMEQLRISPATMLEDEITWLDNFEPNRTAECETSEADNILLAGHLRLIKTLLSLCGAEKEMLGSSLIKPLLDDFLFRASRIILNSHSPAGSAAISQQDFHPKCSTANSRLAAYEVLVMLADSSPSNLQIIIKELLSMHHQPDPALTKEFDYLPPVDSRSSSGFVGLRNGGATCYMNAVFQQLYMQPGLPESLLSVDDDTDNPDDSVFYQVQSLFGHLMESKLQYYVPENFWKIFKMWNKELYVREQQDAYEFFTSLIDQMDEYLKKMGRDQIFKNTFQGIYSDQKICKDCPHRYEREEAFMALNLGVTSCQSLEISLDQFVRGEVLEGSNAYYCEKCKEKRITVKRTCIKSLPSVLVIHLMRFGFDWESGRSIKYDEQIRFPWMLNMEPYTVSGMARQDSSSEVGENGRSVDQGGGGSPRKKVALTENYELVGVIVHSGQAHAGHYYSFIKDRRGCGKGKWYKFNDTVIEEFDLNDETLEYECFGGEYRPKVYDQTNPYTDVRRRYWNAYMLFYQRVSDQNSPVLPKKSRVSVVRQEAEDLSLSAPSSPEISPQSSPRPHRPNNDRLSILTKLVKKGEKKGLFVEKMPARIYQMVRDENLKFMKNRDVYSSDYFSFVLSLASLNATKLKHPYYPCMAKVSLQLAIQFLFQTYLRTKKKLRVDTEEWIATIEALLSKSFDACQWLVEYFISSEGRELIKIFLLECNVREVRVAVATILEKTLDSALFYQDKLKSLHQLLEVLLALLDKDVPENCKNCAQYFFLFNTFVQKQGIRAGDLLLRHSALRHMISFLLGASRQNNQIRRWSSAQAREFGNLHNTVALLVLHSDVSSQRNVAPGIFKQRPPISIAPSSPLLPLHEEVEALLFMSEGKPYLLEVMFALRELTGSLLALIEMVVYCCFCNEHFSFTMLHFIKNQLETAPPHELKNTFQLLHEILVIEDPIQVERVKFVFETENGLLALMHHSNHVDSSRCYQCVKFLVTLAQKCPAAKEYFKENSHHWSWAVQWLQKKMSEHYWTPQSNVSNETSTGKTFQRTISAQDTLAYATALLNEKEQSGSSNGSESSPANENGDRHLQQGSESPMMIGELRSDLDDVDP

Cc1ncsc1CCNC(=O)CCl
inactive: USP19 0.249 | USP24 0.197 | USP25 -0.144 | USP28 0.0198

Reference: the supplement of paper PMC11732987, “Enantioselective OTUD7B fragment discovery through chemoproteomics screening and high-throughput optimisation” (Communications Chemistry, 2025)
